Compound activity deposited in PubChem BioAssay by National Center for Advancing Translational Sciences (NCATS).
Methyltransferases = Primary Screen for Target Class Profiling of Small Molecule Inhibitors of Methyltransferases; purified enzyme, MTase-Glo SAH luminescence; hits give low values; calls only at 40 µM; 3.9% of 25,000 active; call rule not given here
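Each enzyme was assayed with SAM and its substrate. SAH formation detected by MTase-Glo luminescence; single-point 40 uM screen[…].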
Active calls of the source: *; i = inactive; + = active, no number; ! = repeats disagree. Only a selection was taken, and hits are over-represented in it overall. On the % scale 0 is the no-effect control and ±100 the full control effect.

SMILES | Methyltransferases
C=C1C(=O)OC2C1C(O)CC1(C)C(O)CCC(C=O)C21 (configuration not stated) | i
CCOc1ccccc1CN1C(=O)CSc2c(c3ccccc3n2C)C1C(=O)NCc1ccccc1 (configuration not stated) | i
COc1ccccc1CNC(=O)C1(C)Cn2c(cc3ccccc32)C(=O)N1CCC(C)C (configuration not stated) | i
COc1ccc(OC)c2c1cc1n2CC(C)(C(=O)NC2CCCCC2C)N(Cc2ccccn2)C1=O (configuration not stated) | i
CC1(C(=O)NC2CCCCCCC2)Cn2c(cc3occc32)C(=O)N1C1CCCCCC1 (configuration not stated) | i
CCN1C(=O)c2cc(C(=O)NCc3cc(OC)ccc3OC)nn2CC1(C)C(=O)NC1CCCC1 (configuration not stated) | i
C=C1C(=O)O[C@@H]2CC(C)=C([C@@H](C)CCCOC(C)=O)[C@@H](O)[C@H]12 | +
O=C1c2cc(N3CCOCC3)nc(-c3cccc(CO)c3)c2CN1c1ccccc1 | i
O=[S+]1([O-])NC2(CCN(Cc3ccccc3C(F)(F)F)C2)CNc2ccccc21 (configuration not stated) | i
CC(C)Oc1ccc(CN2C(=O)c3nc4ccccc4n3CC2(C)C(=O)NC2CCCCC2)cc1 (configuration not stated) | i
Cc1cccc(NC(=O)CSc2nnc3n(CC(C)C)c(=O)c4ccc(Cl)cc4n23)c1 | i
Cn1nc(C2CCCNC2)c2c(C(=O)NC3CC3)cc(C3CC3)nc21 (configuration not stated) | i
O=C(CCc1nnc2n(Cc3ccc(F)cc3)c(=O)c3ccccc3n12)N1CCN(c2ccccc2)CC1 | i
CCOC(=O)c1cc2n(n1)CC(C)(C(=O)NC1CCC(C)CC1)N(Cc1cccc(C)c1)C2=O (configuration not stated) | i
Cn1cc(-c2ccncc2)cc1C(=O)N1CCN(c2ccc(F)cc2)CC1 | i
COc1ccc(-c2cc3n(n2)CC(C)(C(=O)NCc2ccccc2)N(c2cccc(F)c2)C3=O)cc1 (configuration not stated) | i
CN(C)CCCNC(=O)c1ccc(-c2cc(O)c3ncccc3c2)cc1 | +
CC(C)n1cc(-c2ccc(Oc3ccccc3)cc2)c2c(N)ncnc21 | +
Brc1c(Br)c(Br)c2[nH]cnc2c1Br | +
COc1ccc(N2C(=O)c3cc4sccc4n3CC2(C)C(=O)NC2CCCCCCC2)cc1OC (configuration not stated) | i
O=C(Nc1cnc(Cl)nc1)c1ccc(F)c(F)c1 | i
COc1ccc(-c2cnc3n[nH]c(-c4ccccc4C)c3n2)cn1 | i
CCc1ccccc1N1C(=O)c2c(C(=O)OC)ncn2CC1(C)C(=O)NCc1ccccc1 (configuration not stated) | i
Cc1ccc(CN2CC(=O)N(Cc3cccc(F)c3)c3ccccc3S2(=O)=O)cc1 | i
COc1ccc2c(c1)C[C@H](C(=O)Nc1ccc(-c3cn[nH]c3)cc1OCCN(C)C)CO2 | +
SMILES | Methyltransferases
Cc1ccc(NS(=O)(=O)c2cc3c(cc2C)n(C)c(=O)n3C)cc1C | i
CCCn1c(=O)c2ccc(C(=O)NCC(C)C)cc2n2c(=O)n(CC(=O)Nc3ccccc3)nc12 | i
CCCOc1ccc(CN2C(=O)c3cc4occc4n3CC2(C)C(=O)NC2CCCCC2C)cc1 (configuration not stated) | i
CC(Oc1cc(-n2cnc3ccc(CN4CCN(C)CC4)cc32)sc1C(N)=O)c1ccccc1C(F)(F)F (configuration not stated) | +
CC1(C(=O)NC2CCCCC2)Cn2c(ccc2-c2ccco2)C(=O)N1CCc1ccccc1 (configuration not stated) | i
CCN(CC)CCCNC(=O)CCc1nnc2n(Cc3ccc(Cl)cc3)c(=O)c3ccccc3n12 | +
CNCCCN1c2ccccc2CCc2ccccc21 | i
C=C1C(O[C@@H]2O[C@H](CO)[C@@H](O)[C@H](O)[C@@H]2O)CC2C(C)(C)C(O)CCC2(C)C1CC/C(C)=C\CO (some centres not stated) | +
CC(C)Cn1c(=O)c2ccc(C(=O)NC(C)C)cc2n2c(=O)n(CC(N)=O)nc12 | i
CN1C(=O)c2cc(C(=O)NCc3cccc(Cl)c3)nn2CC1(C)C(=O)NCc1ccc(F)cc1 (configuration not stated) | i
c1ccc(N2CCN(CCc3nn[nH]n3)CC2)cc1 | i
CN1CCN(Cc2nnc(C(=O)N3CCC[C@@H]3c3ccc(Br)cc3)n2Cc2ccccc2)CC1 | i
O=C(CCc1nnc2n(Cc3ccc(Cl)cc3)c(=O)c3ccccc3n12)NCCCN1CCOCC1 | i
CCC(C)NC(=O)c1ccc2c(=O)n(CCC(C)C)c3nn(CC(N)=O)c(=O)n3c2c1 (configuration not stated) | i
Cc1nc(CCNc2cc(C3CC(O)C3)nc(N)n2)nc2c1CCC2 (configuration not stated) | i
COc1cccc(N2C(=O)c3cc4sccc4n3CC2(C)C(=O)NC2CCCC(C)C2C)c1 (configuration not stated) | i
COc1cc2nc(N3CCCN(C)CC3)nc(NC3CCN(Cc4ccccc4)CC3)c2cc1OC | +
CCOCCCNC(=O)C1c2c(n(C)c3ccccc23)SCC(=O)N1CCc1ccsc1 (configuration not stated) | i
O=C1c2ccccc2-c2nc3nnnn3nc21 (tested in a mixture with another compound) | +
Cc1c(CN2CCN(S(C)(=O)=O)CC2)sc2c(N3CCOCC3)nc(-c3cnc(N)nc3)nc12 | +
Cc1ccc(CNC(=O)c2cc3n(n2)CC(C)(C(=O)NC2CCCCCC2)N(C)C3=O)o1 (configuration not stated) | i
CC1(C(=O)NC2CCCCCC2)Cn2nc(-c3cccs3)cc2C(=O)N1Cc1ccccc1 (configuration not stated) | i
COc1ccc(-c2cc3n(n2)CC(C)(C(=O)NC2CCCCC2)N(C2CCCCCC2)C3=O)cc1 (configuration not stated) | i
COc1ccc(CN2C(=O)c3cc4ccccc4n3CC2(C)C(=O)NC2CCCCCC2)cc1 (configuration not stated) | i
Cc1ccc(NC(=O)Cn2c(=O)oc3cc(S(=O)(=O)NC4CCCC4)ccc32)cc1 | i
SMILES | Methyltransferases
CCc1cc2c(cc3n2CC(C)(C(=O)NC2CCCCCC2)N(Cc2cccc(F)c2)C3=O)s1 (configuration not stated) | i
CC1CCCCC1NC(=O)C1(C)Cn2c(cc3sccc32)C(=O)N1Cc1cccc(F)c1 (configuration not stated) | i
O=C(O)CC1(O)C(=O)Nc2ccccc21 (configuration not stated) | +
COCCN1CCCC(c2[nH]ccc2C(=O)NCCc2nc3ccccc3[nH]2)C1 (configuration not stated) | i
O=C(C1CCCCC1)N(CCN1CCN(c2ccccc2O)CC1)c1ccccn1 | i
O=C(CCc1nnc2n(Cc3ccccc3)c(=O)c3ccccc3n12)N1CCN(c2ccccc2F)CC1 | i
CC(C)(C)Cn1c(N)nc2ccc(-c3[nH]c(C(C)(C)C)nc3-c3ccc(F)cc3)nc21 | +
CCCCOC(=O)COc1ccc2c(-c3ccccc3)cc(=O)oc2c1 | i
COc1ccc(N2C(=O)c3cc4occc4n3CC2(C)C(=O)NC2CCCCCC2)cc1Cl (configuration not stated) | i
CN1C(=O)C(c2ccccc2)CC12CCN(S(=O)(=O)N(C)C)CC2 (configuration not stated) | i
CNC(=O)c1cc(-c2cnc(OC)nc2)cc2c1OCCN2Cc1cccnc1 | i
